The whole screen tested about 7,900 compounds, of which about 400 (5.1%) showed an effect of 50% or more. The entries come from a sample that favours strong results as a whole.
molecular target: Parkinson's disease protein 7 (PARK7/DJ1) (human, UniProt Q99497); assay: primary screen, percent inhibition; read as competition with a fluorescent probe by fluorescence polarization; higher = more effect of the substance; conditions: 100 µM
In short: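 Fluorescence-polarization probe displacement (JYQ-107, 20 nM final, 2 h) after 2 h preincubation of PARK7 (0.2 μM final) with each fragment at 100 μM final. Read-out ex/em 480/520 nm; remaining activity derived from FP signal loss relative to reference controls.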

Sequence of Parkinson's disease protein 7 (PARK7/DJ1) (Q99497 whole entry, looked up, the tested form may be a part): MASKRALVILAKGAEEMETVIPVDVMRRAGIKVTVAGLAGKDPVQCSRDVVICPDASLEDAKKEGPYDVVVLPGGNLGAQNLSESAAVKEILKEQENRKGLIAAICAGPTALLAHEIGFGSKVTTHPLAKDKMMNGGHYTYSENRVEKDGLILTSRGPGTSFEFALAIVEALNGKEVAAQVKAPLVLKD

SMILES	Inhibition % [%]
COC(=O)C1CC(S(=O)(=O)F)CN1C(=O)c1cccs1 (stereo not shown)	11
Cc1ccc(C=CS(=O)(=O)Nc2ccc(C#N)cn2)cc1	11.1
Cc1ccc(CNC(=O)CCl)s1	3.17
Cc1ccc(NC(=O)NC(=O)CCl)cc1	8.73
O=C(O)C1CC(O)CN1C(=O)C=Cc1ccc(F)cc1 (stereo not shown)	2.28
O=C(Cc1cccc(C(F)F)c1)Nc1cccc(S(=O)(=O)F)c1	52
CC1(C)OB(c2cccc3occc23)OC1(C)C	10.2
CC(=O)N1CCc2sc(C(=O)CCl)cc2C1	73.5
CC1CC1C(=O)N1CCC(S(=O)(=O)F)CC1 (stereo not shown)	72.2
Cc1ccc(C(C)NC(=O)Cn2cnc(C#N)n2)cc1C (stereo not shown)	3.5
C=CC(=O)NC1CC(OC)C12CCC2 (stereo not shown)	3.73
O=C(O)c1ccoc1CS	64.1
O=S(=O)(F)c1ccc(S(=O)(=O)Nc2ccccn2)cc1	5.71
O=c1onc(-c2ccccc2)n1Cc1ccncc1	1.3
O=C(CS)Nc1ccccc1	50.4
CC(C)c1ccc(CCNC(=O)CCl)cc1	22
C=CC(=O)N1CCN(Cc2ccon2)CC1	4.28
Cc1ccc(C=C(C#N)C(N)=O)c(C)c1	4.01
Cn1cc(C(=O)O)c(CCCCl)n1	6.81
CCCn1c(C)cc(C(=O)CCl)c1C	56
C=CC(=O)NCCN1C(=O)Cc2ccccc21	11
C=CC(=O)NCCN(C)C1CCCCC1	10.8

SMILES	Inhibition % [%]
Cc1cccc(-n2nnnc2SC2CC(C)OC2=O)c1 (stereo not shown)	3.51
C=CC(=O)Nc1cc(CC(C)(C)C)nn1C	8.54
C=CCNC(=O)C(C#N)=Cc1cc(F)ccc1F	6.92
CN1CCOC(CNS(=O)(=O)C=Cc2ccccc2)C1 (stereo not shown)	6.48
COC(=O)c1ccc(NC(=O)CCl)cc1	60.9
C=CC(=O)N1CCc2c(F)cccc2C1	6.26
C=CC(=O)Nc1ccc(=O)n(C)c1	54.1
O=C(CCl)NCC1CCCO1 (stereo not shown)	5.15
Cc1ccc(C=CS(=O)(=O)Nc2ccnn2C(C)C)cc1	13
CC1CC1C(=O)N1CCC(S(=O)(=O)F)C1 (stereo not shown)	36.5
Cc1ccc(NC(=O)CCl)cc1S(=O)(=O)N(C)C	10.4
COC(=O)C1CC(S(=O)(=O)F)CN1C(=O)C1CC1C (stereo not shown)	13.7
C=CC(=O)Nc1nc(COC)cs1	8.35
Clc1ccc(Cl)c(OCC2CO2)c1 (stereo not shown)	5.37
O=C(CCl)Nc1ccc(Br)cc1	70.1
C=CC(=O)N1CCN(c2ncccn2)CC1	9.58
COc1ccc(C(=O)CCl)c(OC)c1	41.1
CC(=O)Nc1cccc2c1CCN(C1CC(C)OC1=O)C2 (stereo not shown)	1.86
Cc1ccc(C)c(Cn2cnc(C#N)n2)c1	2.61
CC1CC(N2CCn3c(nnc3C3CC3)C2)C(=O)O1 (stereo not shown)	18
O=C(c1cccc(S(=O)(=O)F)c1)N1CCCn2ncc(C3CC3)c21	6.74
C=CC(=O)NC1C2Cc3ccccc3C21 (stereo not shown)	11.1

SMILES	Inhibition % [%]
CC(c1ccc(F)cc1)N(C)C(=O)CCl (stereo not shown)	96.3
COc1cc(S(=O)(=O)F)ccc1O	17.3
N#Cc1ccncc1C(=O)O	12.3
Cn1cccc1C(=O)CCl	8.03
C=CC(=O)N1CCCC(c2n[nH]c(=O)o2)C1 (stereo not shown)	1.49
C=CC(=O)N1CCC(C(=O)O)(c2ccccc2)CC1	2.37
C=CC(=O)NCCc1ccc(F)cn1	-26.8
O=C(CCCl)NC1CCCc2ccccc21 (stereo not shown)	2.39
C=CC(=O)NC1CC(OC)C1(C)C (stereo not shown)	-3.29
C=CC(=O)N1CCOC(c2ccccc2)C1 (stereo not shown)	4.98
O=C(CCl)Nc1nc2ccc([N+](=O)[O-])cc2s1	6.68
O=C(CCl)Nc1ccc2c(c1)NC(=O)CO2	32.7
O=C(Nc1ccccc1F)N1CCC(C2OCCO2)CC1	5.67
C=CC(=O)N1CCOCC1c1nnc(C(C)C)o1 (stereo not shown)	10
CC1(C)OB(c2cccc3scnc23)OC1(C)C	3.85
C=CC(=O)NC1(C)CCC(C)CC1 (stereo not shown)	29.1
Cn1c(SC2CCOC2=O)nnc1-c1ccccc1 (stereo not shown)	12.6
Cc1ccc([N+](=O)[O-])cc1NC(=O)CCl	18.4
Cc1ccc(Oc2ccccc2NC(=O)CCl)cc1	2.56
Cc1ccc(CN(C)C(=O)CCl)cc1	68.9
O=c1oc2cc(OCC3CO3)ccc2c2c1CCC2 (stereo not shown)	10.6
CC(C)NC(=O)C(C#N)=Cc1cc(F)ccc1F	1.67

SMILES	Inhibition % [%]
COc1cc(OC)c(C(=O)CCl)c(OC)c1	5.2
Cl.O=C(CCl)Nc1ccc(N2CCCCC2)cc1	89.3
O=C(CCl)Nc1ccc2c(c1)CCC2	57.8
OB(O)c1ccc(OCc2ccc(Cl)cc2)cc1	-0.814
CN(Cc1ccc(Cl)s1)C(=O)CCl	30.4
Cl.O=C(CCl)N1CCN(Cc2ccccc2)CC1	7.64
O=C(NCC12CCCN1CCC2)c1cccc(S(=O)(=O)F)c1	86.4
Cc1ccccc1OCC1CO1 (stereo not shown)	13.4
C=CC(=O)N[C@H]1C[C@H](c2ccccc2F)C1	10.2
NS(=O)(=O)c1cccc(S(=O)(=O)F)c1	94.3
C=CC(=O)N[C@H]1C[C@H](C)S(=O)(=O)c2sccc21	7.51
O=C(CCl)NC1CCCC1	15.6
CC(=O)Nc1ccc(S(=O)(=O)F)cc1	15.8
COC(=O)c1ccc(Oc2ccc(C#N)nc2)cc1	6.29
CCc1nn(C)cc1NS(=O)(=O)c1cccc(S(=O)(=O)F)c1	95.4
N#Cc1nc(-c2ccco2)oc1N1CCNCC1	9.97
Cc1cccc(C)c1NC(=O)Cn1cnc(C#N)n1	6.38
N#CN(Cc1nnc(C2CCC2)o1)c1ccc(F)c(Cl)c1	-0.412
Cc1cc(OC(F)F)ccc1B1OC(C)(C)C(C)(C)O1	3.76
C=CC(=O)N1CC(S(=O)(=O)c2ccccc2F)C1	5.39
CC1(C)OB(c2cccc(Cl)c2)OC1(C)C	-3.11
O=C(Cc1ccc2c(c1)COC2)Nc1cccc(S(=O)(=O)F)c1	97.6

Source: paper PMC9574860, “Chemical Toolkit for PARK7: Potent, Selective, and High-Throughput” (Journal of Medicinal Chemistry, 2022)
